The record followed here is PubChem BioAssay (EPA / NIEHS).

SMILES strings stand for the structures. Calls of active or inactive are those of the source. Rule for the calls: active = hit-call score of the fitted dose curve at least 0.9, where 1 is the maximum; inactive = score below 0.9.

Read-out in the test: Tumor necrosis factor receptor superfamily member 6 (Homo sapiens) (UniProt P25445)
The test can be described thus: LTEA_HepaRG_FAS: Life Technologies and Expression Analysis (LTEA) Assay for Fas cell surface death receptor (FAS) using HepaRG (AID 2283447). As to conditions: mRNA level, 48 h; actives raise or lower the signal. In outline:
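Differentiated human HepaRG cells, pre-cultured 48 h, were exposed in duplicate for 48 h to 8-point half-log concentrations (top 100 uM, 0.5% DMSO) in serum-free induction medium; FAS mRNA measured by qRT-PCR, normalized to ACTB/GAPDH/POLR2A, bidirectional fit versus DMSO.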
What is called AC50 is the midpoint of the concentration-response curve, whichever way the signal moves. Take `CSC1=N[C@@](C)(c2ccccc2)C(=O)N1Nc1ccccc1`: the AC50 is 77.8 µM (active). Take `COP(=O)(OC)C(O)C(Cl)(Cl)Cl` (centres undefined): the molecule was called inactive. On the same count and under the same terms, the entry for `CCC(CC)Nc1c([N+](=O)[O-])cc(C)c(C)c1[N+](=O)[O-]` is “inactive”. The same measure, in the same setting: next, `Nc1c(Cl)cc([N+](=O)[O-])cc1Cl`: “inactive”; `CCCCOC(=O)c1ccccc1C(=O)O`: “inactive”; `CCOP(=S)(OCC)OC(Cl)C(Cl)(Cl)Cl` (centres undefined): “inactive”.

For the molecule `CC1=NNC(=O)N(/N=C/c2cccnc2)C1`, the result was inactive.

Turning to `CCc1cccc(CC)c1N(COC)C(=O)CCl`, the result was inactive. Same read-out and setting: next, `COP(=O)(OC)OC(Br)C(Cl)(Cl)Br` (centres undefined): “inactive”. `CCCCSP(=O)(SCCCC)SCCCC`: the result was inactive.

Take `CN1COCN(Cc2cnc(Cl)s2)C1=N[N+](=O)[O-]`: the molecule was classed as inactive. Same read-out and setting: next, `CCOP(=O)(OCC)Oc1cc(C)nc(C(C)C)n1`: “inactive”; `CC(Oc1cccc(Cl)c1)C(=O)O` (centres undefined): “inactive”; `CCOP(=S)(Oc1cnc(C(C)(C)C)nc1)OC(C)C` (centres undefined): “inactive”. For the molecule `CC[C@H](C)[C@H]1O[C@]2(C=C[C@@H]1C)C[C@@H]1C[C@@H](C/C=C(\C)[C@@H](O[C@H]3C[C@H](OC)[C@@H](O[C@H]4C[C@H](OC)[C@@H](NC)[C@H](C)O4)[C@H](C)O3)[C@@H](C)/C=C/C=C3\CO[C@@H]4[C@H](O)C(C)=C[C@@H](C(=O)O1)[C@]34O)O2`, the call was inactive. Same read-out and setting: the entry for `C[N+]1(C)CCCCC1` is “inactive”; for `CCCCOC(=O)[C@@H](C)Oc1ccc(Oc2ccc(C#N)cc2F)cc1` it is “inactive”; for `Cc1nn(-c2cc(NS(C)(=O)=O)c(Cl)cc2Cl)c(=O)n1C(F)F` it is “inactive”. The same measure, in the same setting: the entry for `CN(C)[C@@H]1C(=O)C(C(N)=O)=C(O)[C@@]2(O)C(=O)C3=C(O)c4c(O)cccc4[C@@](C)(O)[C@H]3[C@H](O)[C@@H]12` is “inactive”.
